Assay results as given in PubChem BioAssay (EPA / NIEHS).
Activity calls are given as the source filed them. Rule for the calls: active = hit-call score of the fitted dose curve at least 0.9, where 1 is the maximum; inactive = score below 0.9.

Tests used:
[1] = read-out: Low-density lipoprotein receptor (LDLR), LDLR (gene 3949); assay: BSK_CASM3C_LDLR: BioMAP Diversity Plus: CASM3C Assay for Low-density lipoprotein receptor (LDLR) Biomarker Activity (AID 2283045); details: primary human coronary artery smooth muscle cells; actives raise or lower the signal;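 note: LDLR protein level on the cell surface quantified by ELISA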
[2] = read-out: Monocyte Chemoattractant Protein-1 (MCP1), CCL2 (gene 6347); assay: BSK_CASM3C_MCP1: BioMAP Diversity Plus: CASM3C Assay for Monocyte Chemoattractant Protein-1 (MCP1) Biomarker Activity (AID 2283046); details: primary human coronary artery smooth muscle cells; actives raise or lower the signal;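 note: MCP-1 level quantified by ELISA 24 h after dosing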
[3] = BSK_CASM3C_Proliferation: Cell Proliferation Assessment in the BioMAP Diversity Plus: CASM3C Assay (AID 2283047); details: primary human coronary artery smooth muscle cells;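 note: sulforhodamine B total protein stain as relative cell number at 560 nm; sub-confluent cells exposed 48 h before staining; fitted both ways against DMSO so gain or loss of cell number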
[4] = read-out: Monokine induced gamma interferon (MIG), CXCL9 (gene 4283); assay: BSK_CASM3C_MIG: BioMAP Diversity Plus: CASM3C Assay for Monokine induced gamma interferon (MIG) Biomarker Activity (AID 2283048); details: primary human coronary artery smooth muscle cells; actives raise or lower the signal;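 note: MIG protein level measured by ELISA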
[5] = read-out: serum amyloid A (SAA), SAA1 (gene 6288); assay: BSK_CASM3C_SAA: BioMAP Diversity Plus: CASM3C Assay for serum amyloid A (SAA) Biomarker Activity (AID 2283049); details: primary human coronary artery smooth muscle cells; actives raise or lower the signal;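 note: SAA protein level quantified by ELISA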
[6] = BSK_CASM3C_SRB: Viability Assessment in the BioMAP Diversity Plus: CASM3C Assay (AID 2283050); details: primary human coronary artery smooth muscle cells;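 note: cells exposed to compound for 24 h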
[7] = read-out: Thrombomodulin, THBD (gene 7056); assay: BSK_CASM3C_Thrombomodulin: BioMAP Diversity Plus: CASM3C Assay for Thrombomodulin Biomarker Activity (AID 2283051); details: primary human coronary artery smooth muscle cells; actives raise or lower the signal;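 note: thrombomodulin protein level measured by ELISA 24 h after dosing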
[8] = read-out: Tissue Factor, F3 (gene 2152); assay: BSK_CASM3C_TissueFactor: BioMAP Diversity Plus: CASM3C Assay for Tissue Factor Biomarker Activity (AID 2283052); details: primary human coronary artery smooth muscle cells; actives raise or lower the signal;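 note: cell surface tissue factor protein level read by ELISA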
[9] = read-out: Interferon-gamma inducible Protein 10 (IP10), CXCL10 (gene 3627); assay: BSK_hDFCGF_IP10: BioMAP Diversity Plus: hDFCGF Assay for Interferon-gamma inducible Protein 10 (IP10) Biomarker Activity (AID 2283053); details: primary human foreskin fibroblasts; actives raise or lower the signal
Method in brief: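 IP-10 levels, quantified by ELISA, are taken from human foreskin fibroblast cultures 24 h after chemical treatment, with DMSO serving as negative control and baseline for bidirectional analysis.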

[10] = read-out: Urokinase-type plasminogen activator receptor (uPAR), PLAUR (gene 5329); assay: BSK_CASM3C_uPAR: BioMAP Diversity Plus: CASM3C Assay for Urokinase-type plasminogen activator receptor (uPAR) Biomarker Activity (AID 2283054); details: primary human coronary artery smooth muscle cells; actives raise or lower the signal;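 note: cell-surface uPAR protein level quantified by ELISA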
[11] = read-out: Vascular cell adhesion molecule 1 (VCAM1), VCAM1 (gene 7412); assay: BSK_CASM3C_VCAM1: BioMAP Diversity Plus: CASM3C Assay for Vascular cell adhesion molecule 1 (VCAM1) Biomarker Activity (AID 2283055); details: primary human coronary artery smooth muscle cells; actives raise or lower the signal;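 note: VCAM-1 protein level quantified by ELISA on the cells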
[12] = read-out: Collagen III, COL3A1 (gene 1281); assay: BSK_hDFCGF_CollagenIII: BioMAP Diversity Plus: hDFCGF Assay for Collagen III Biomarker Activity (AID 2283056); details: primary human foreskin fibroblasts; actives raise or lower the signal
Method in brief: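 Human foreskin fibroblast primary cultures sampled 24 h after dosing; Collagen III quantified by ELISA. Signal fitted bidirectionally against DMSO baseline.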

[13] = read-out: Epidermal growth factor receptor (EGFR), EGFR (gene 1956); assay: BSK_hDFCGF_EGFR: BioMAP Diversity Plus: hDFCGF Assay for Epidermal growth factor receptor (EGFR) Biomarker Activity (AID 2283057); details: primary human foreskin fibroblasts; actives raise or lower the signal
Method in brief: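 Measured by ELISA: EGFR levels on primary human foreskin fibroblasts 24 h after chemical treatment, analysed relative to DMSO with bidirectional fitting.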

[14] = read-out: Interleukin-8 (IL8), CXCL8 (gene 3576); assay: BSK_hDFCGF_IL8: BioMAP Diversity Plus: hDFCGF Assay for Interleukin-8 (IL8) Biomarker Activity (AID 2283058); details: primary human foreskin fibroblasts; actives raise or lower the signal
Method in brief: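 Primary human foreskin fibroblasts (hDFCGF system) dosed with chemical; IL-8 measured by ELISA 24 hours later. Bidirectional curve fitting relative to DMSO baseline; cytotoxicity tracked in parallel cultures by SRB total protein staining.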

[15] = BSK_hDFCGF_Proliferation: Cell Proliferation Assessment in the BioMAP Diversity Plus: hDFCGF Assay (AID 2283059); details: primary human foreskin fibroblasts;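 note: curves fitted for both rise and fall of signal versus DMSO baseline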
Method in brief: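 Primary human foreskin fibroblasts, sub-confluent; […]; 10% TCA fix, 0.1% SRB stain, A560 total protein. Gain/loss fitted bidirectionally vs DMSO control.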

[16] = read-out: Macrophage colony-stimulating factor (MCSF), CSF1 (gene 1435); assay: BSK_hDFCGF_MCSF: BioMAP Diversity Plus: hDFCGF Assay for Macrophage colony-stimulating factor (MCSF) Biomarker Activity (AID 2283060); details: primary human foreskin fibroblasts; actives raise or lower the signal
Method in brief: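 Human foreskin fibroblast primary cultures; M-CSF measured by ELISA 24 hours after chemical dosing. Bidirectional fitting relative to DMSO, with overt cytotoxicity tracked by parallel SRB total-protein staining (0.1% SRB, 10% TCA fixation, 560 nm).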

[17] = BSK_hDFCGF_SRB: Viability Assessment in the BioMAP Diversity Plus: hDFCGF Assay (AID 2283061); details: primary human foreskin fibroblasts;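 note: cells exposed to compound for 24 h before the read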
Method in brief: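 Human foreskin fibroblasts in 96-well plates were treated 24 h. Total protein was measured by 0.1% SRB staining after 10% TCA fixation, read at 560 nm. Data were fitted bidirectionally against DMSO.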

[18] = read-out: TIMP metallopeptidase inhibitor 1 (TIMP1), TIMP1 (gene 7076); assay: BSK_hDFCGF_TIMP1: BioMAP Diversity Plus: hDFCGF Assay for TIMP metallopeptidase inhibitor 1 (TIMP1) Biomarker Activity (AID 2283062); details: primary human foreskin fibroblasts; actives raise or lower the signal
Method in brief: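 Human foreskin fibroblast primary cultures dosed for 24 h; secreted/surface TIMP-1 quantified by ELISA. Bidirectional curve fitting against DMSO baseline; cytotoxicity tracked in parallel cultures by SRB total-protein staining.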

[19] = read-out: Monokine induced gamma interferon (MIG), CXCL9 (gene 4283); assay: BSK_hDFCGF_MIG: BioMAP Diversity Plus: hDFCGF Assay for Monokine induced gamma interferon (MIG) Biomarker Activity (AID 2283063); details: primary human foreskin fibroblasts; actives raise or lower the signal
Method in brief: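 MIG/CXCL9 measured by ELISA 24 h after dosing primary human skin fibroblasts. Activity fitted in both directions against DMSO controls. Cytotoxicity was checked in parallel cultures by SRB staining read at 560 nm.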

[20] = read-out: Matrix Metallopeptidase 1 (MMP1), MMP1 (gene 4312); assay: BSK_hDFCGF_MMP1: BioMAP Diversity Plus: hDFCGF Assay for Matrix Metallopeptidase 1 (MMP1) Biomarker Activity (AID 2283064); details: primary human foreskin fibroblasts; actives raise or lower the signal
Method in brief: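 hDFCGF primary fibroblasts (human foreskin); chemical added; 24 h; MMP1 by ELISA; bidirectional fit vs DMSO.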

Measured: AC50

CCOP(=S)(OCC)SCSP(=S)(OCC)OCC
active: [9] 13.9 µM | [12] 10 µM | [15] 31.6 µM
inactive: [1] | [2] | [3] | [4] | [5] | [6] | [7] | [8] | [10] | [11] | [13] | [14] | [16] | [17] | [18] | [19] | [20]

CC(=O)C(Cl)C(=O)N(C)C (stereo not drawn)
inactive: [1] | [2] | [4] | [5] | [6] | [7] | [9] | [10] | [13] | [14] | [17] | [18] | [19] | [20]
active: [3] 35.5 µM | [8] 7.43 µM | [11] 12 µM | [12] 13.8 µM | [15] 26 µM

Oc1cccc2cccnc12
active: [3] 5.5 µM | [7] 4.74 µM | [9] 0.206 µM | [12] 3.47 µM | [13] 0.275 µM | [15] 0.852 µM | [16] 0.301 µM | [17] 0.564 µM | [18] 0.201 µM | [19] 0.169 µM | [20] 0.927 µM
inactive: [1] | [2] | [4] | [5] | [6] | [8] | [10] | [11] | [14]

O=C(OC1CCCCC1)c1ccccc1C(=O)OC1CCCCC1
inactive: [2] | [4] | [5] | [10] | [11]
active: [1] 34.2 µM | [3] 33.4 µM | [6] 20.9 µM | [7] 20.9 µM | [8] 33 µM | [9] 13.4 µM | [12] 5.33 µM | [13] 20.9 µM | [14] 34.9 µM | [15] 10.2 µM | [16] 11 µM | [17] 9.82 µM | [18] 14.3 µM | [19] 16.4 µM | [20] 20.9 µM

Nc1ncc([N+](=O)[O-])s1
inactive: [1] | [2] | [3] | [4] | [5] | [6] | [7] | [8] | [9] | [10] | [11] | [12] | [13] | [14] | [15] | [16] | [17] | [18] | [19] | [20]

C(=NC1CCCCC1)=NC1CCCCC1
inactive: [13]
active: [1] 34.5 µM | [2] 32.8 µM | [4] 33.5 µM | [5] 35.7 µM | [6] 20 µM | [7] 34.5 µM | [8] 25.1 µM | [9] 11.7 µM | [10] 26.8 µM | [11] 20 µM | [12] 33.2 µM | [14] 32.4 µM | [15] 20 µM | [16] 20 µM | [17] 13.8 µM | [18] 14.9 µM | [19] 26.8 µM | [20] 32.7 µM

CC(C)(OO)c1ccccc1
inactive: [1] | [2] | [4] | [5] | [6] | [7] | [8] | [10] | [11]
active: [3] 22.5 µM | [9] 32.7 µM | [12] 20 µM | [13] 35.8 µM | [14] 38.1 µM | [15] 6.71 µM | [16] 28.9 µM | [17] 34.8 µM | [18] 34.7 µM | [19] 34.4 µM | [20] 37.1 µM

CC1(C)Cc2cccc(O)c2O1
inactive: [1] | [2] | [3] | [4] | [5] | [6] | [7] | [8] | [9] | [10] | [11] | [12] | [13] | [14] | [15] | [16] | [17] | [18] | [19] | [20]

O=C(O)C(F)(F)C(F)(F)C(F)(F)C(F)(F)C(F)(F)C(F)(F)F
inactive: [1] | [2] | [3] | [4] | [5] | [6] | [7] | [8] | [9] | [10] | [11] | [12] | [13] | [14] | [15] | [16] | [17] | [18] | [19] | [20]

CCCCCCCCC(=O)NCc1ccc(O)c(OC)c1
inactive: [1] | [2] | [4] | [5] | [6] | [7] | [8] | [9] | [11] | [13] | [14] | [15] | [16] | [17] | [18] | [19] | [20]
active: [3] 20 µM | [10] 20 µM | [12] 25.6 µM
